Bioassay records: PubChem BioAssay, University of Kansas High Throughput Screening Laboratory
Pf apPOL block: Pf-apPOL inhibitors, biochemical, fluorescence; Plasmodium falciparum apicoplast DNA polymerase (apPOL); Recombinant Pf-apPOL, molecular beacon fluorescence, 1.5 h; inhibition, % at 10 µM; hit rate 0.25% among 210,000
mHTT CaM bind: mutant huntingtin-calmodulin interaction inhibitors – biochemical, AlphaScreen, primary screen | inhibition, % at 15 µM | hit rate 3.6% among 190,000 | P42858 | AID 1671202, 2021 | AlphaScreen His-mHTT/GST-CaM binding, luminescence;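 further: 0% = both proteins with DMSO and 100% = one protein alone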
* marks the source's active call; other numbers are inactive results; i = inactive; / = no result given. Most compounds without a hit are left out; they make up all but 3.5% or so of the library. No stated cut-off is given here; in the data, active means inhibition above about 50%; inactive means the rest.

SMILES | Pf apPOL block | mHTT CaM bind
CCOc1ccc(NC(=O)C2CCN(c3cc(=O)n(C)c(=O)n3CC)CC2)cc1 | -2 | 61*
c1ccc2ncc(-c3ccc4ccccc4n3)cc2c1 | 0 | -12
Cc1ccc(-c2nc3n(n2)C(=O)CC(c2ccco2)S3)cc1 (configuration not stated) | -2 | 5
CCCc1cc(C2CCCN2Cc2cn[nH]c2-c2ccc(OC)cc2)no1 (configuration not stated) | -1 | 21
O=C1S/C(=C\c2ccccc2F)C(=O)N1CNc1cccc(F)c1 | 0 | -4
COc1ccccc1-c1cc2c(c3c1ccn3C)C1CCC2O1 (configuration not stated) | -1 | 23
CC1=C(C(=O)Nc2cccc(C(F)(F)F)c2)C(c2ccncc2)C2=C(CCCC2=O)N1 (configuration not stated) | -1 | -1
O=C(CN1C(=O)C2C3CC(C(Br)C3Br)C2C1=O)NC1CCCCC1 (configuration not stated) | -1 | -1
O=C(C1CCCCC1)N1CCC(CCOc2ccc(F)cc2)CC1 | -4 | -17
CC(C)NC(=O)N1CCC2(CC1)Nc1cc(F)ccc1-n1cccc12 | 2 | 34
C[C@@]12CCC=C[C@H]1[C@H](c1ccc(F)c(Br)c1)N(Cc1ccccc1)C2=O | 3 | 100*
CCOc1ccc(NC(=O)C(c2ccccc2)c2ccccc2)c([N+](=O)[O-])c1 | -8 | 50*
CCOc1cc(C2C3=C(CC(C)(C)CC3=O)Nc3ccccc3N2C(=O)C(F)(F)F)ccc1O (configuration not stated) | -4 | 17
COCCC1CCN(C(=O)CN(C)C(=O)c2ccc(C)cc2)CC1 | 4 | 5
Cc1ccc(-c2nnc(Cc3nc(C(C)(C)C)no3)o2)cc1C | -4 | -14
COc1ccc(C(CCN2CCN(c3ccccc3)CC2)c2c(OC)cc(OC)c3c(-c4ccccc4)cc(=O)oc23)cc1 (configuration not stated) | -1 | 30
CCCn1cc2c3c(cccc31)CN(C(=O)Cc1ccc(OC)cc1)CC2 | -2 | 57*
Cc1oc2cc3oc(=O)c4ccccc4c3cc2c1C | -9 | 1
N#CC1=C(N)N(c2ccccc2F)C2=C(C(=O)CCC2)C1c1ccsc1 (configuration not stated) | -3 | 7
COc1ccc(CN([C@H](CO)CC(C)C)S(=O)(=O)N(Cc2ccccc2)[C@H](CO)CC(C)C)cc1 | -1 | 98*
CC(C)(C)C(=O)N1CCC(c2cc(N)on2)CC1 | 2 | -10
COc1ccc2[nH]cc(CCN3CC(C(=O)Nc4ccc(F)c(Cl)c4)CC3=O)c2c1 (configuration not stated) | -2 | 55*
Cc1cccc(CNC(=O)c2ccc(NC(=O)C3CC3)cc2N2CCCCC2)c1 | -2 | 18
OCCn1c(-c2ccc(I)cc2)csc1=Nc1cccc(Cl)c1 | 4 | 80*
CCN1CCN(C2CCN(C(=O)c3cc(C)cc(C)c3)CC2)C1=O | -2 | 95*
SMILES | Pf apPOL block | mHTT CaM bind
CCCc1cc(=O)n(-c2ccc([N+](=O)[O-])cc2)[nH]1 | -1 | 52*
O=C(Nc1cccn2c(C3CCC3)nnc12)c1ccccn1 | -8 | 61*
Cc1ccc(C2=NN(C(=O)CN3CCOCC3)C(c3ccccc3Cl)C2)cc1 (configuration not stated) | -7 | 48
Cc1ccccc1-n1nc2c(c1NC(=O)C1CCCCC1)CSC2 | -15 | 52*
Cc1ccn2c(NC(=O)c3ccc([N+](=O)[O-])cc3)c(-c3ccc(F)cc3)nc2c1 | 0 | 3
Oc1ccccc1C1Oc2ccccc2C2CC(c3cccs3)=NN21 (configuration not stated) | 0 | 51*
CC(C)NC(=O)C1CN(C(=O)c2ccccc2)CC1c1cccc(C(F)(F)F)c1 (configuration not stated) | -5 | 15
CCN(CC)c1ccc(C=Nc2ccccc2)c(O)c1 | -6 | 8
O=C1NN(c2ccccc2)C(=O)/C1=C/c1cccc(OCCOc2ccc([N+](=O)[O-])cc2)c1 | 3 | 27
CCCC1c2cccn2CCN1C(=O)Nc1cccc(F)c1 (configuration not stated) | -13 | 26
CC(C)(C)NCC(O)COc1ccc(C23CC4CC(CC(C4)C2)C3)cc1 (configuration not stated) | 0 | 100*
Cc1cc(O)cc(C)c1NC(=O)c1ccccc1Br | 5 | -1
COc1ccc(C(CC(=O)N2CCCC(C)C2)c2c(O)cc(OC)cc2OC)cc1 (configuration not stated) | -7 | 15
COc1cccc(C(C)NC(=O)C2CCN(Cc3cn(C)c4ccccc34)CC2)c1 (configuration not stated) | -7 | 2
CC(C)C1N=C2c3ccccc3N=C(SCC(N)=O)N2C1=O (configuration not stated) | -4 | -3
COCCn1cc2c3c(cccc31)CN(C(=O)c1ccc(C)c(F)c1)CC2 | -2 | 53*
Cc1ccc(C2=NN(C(=O)CN3CCOCC3)C(c3ccccc3Cl)C2)cc1C (configuration not stated) | -4 | 25
O=C(c1ccco1)N1CCN(c2ncnc3[nH]ncc23)CC1 | 1 | -6
O=C(NCCN1CCCCC1)c1ccc2c(c1)nc1n2CCCCC1 | -6 | -7
COc1ccc(CNC(=O)c2cc3c(n2C)CCN(Cc2cccc(F)c2)C3)cc1 | -4 | 28
COCCn1cc2c3c(cccc31)CN(C(=O)NCc1ccc(OC)cc1)CC2 | 2 | 9
CCc1cccc(C)c1N(C(=O)CSc1nc2ccccc2[nH]1)C(C)COC (configuration not stated) | -6 | 52*
CC(C)C(=O)N1CCc2c(c(C(=O)NCc3ccc(Cl)cc3)nn2C)C1 | -6 | 71*
Cc1nc(-c2ccncc2)nc2c1CC(=O)N2C | 8 | -8
COc1ccccc1CNC(=O)C1CCCN(S(=O)(=O)N2CC(C)CC(C)C2)C1 (configuration not stated) | -6 | 7
SMILES | Pf apPOL block | mHTT CaM bind
FC(F)(F)c1ccc(/C=N/N2CCN(C3c4ccccc4-c4ccccc43)CC2)cc1 | / | i
CN1CCCc2cc(C(=O)NCc3cccc(F)c3)sc21 | -5 | 3
Cc1cc(C)c(CNC(=O)c2cn3c(n2)CN(CC(C)C)CC3)c(C)c1 | 0 | 71*
O=C(Nc1ccc2nc(-c3ccccn3)c(-c3ccccn3)nc2c1)N1CCOCC1 | -2 | 7
CC1=Nc2ccccc2C1=Cc1c(O)n(-c2ccc(C)cc2)c(=O)[nH]c1=O | -44 | 12
Cn1c(=O)n(C)c2cc(/C=C(\C#N)c3nc4ncc(Br)cc4[nH]3)ccc21 | 6 | 10
O=C(Nc1ccc(F)cc1)C1CC(=O)N(CCc2c[nH]c3ccc(Cl)cc23)C1 (configuration not stated) | -11 | 55*
Cc1ccc(O)cc1NC(=O)c1ccc(NC(=O)C(C)(C)C)cc1 | -3 | -2
CSc1nc(N)nc(SCc2ccc(Cl)c(Cl)c2)c1C#N | 0 | 74*
Cc1oc(C2CCN(C(=O)c3cc(F)cc(F)c3)CC2)nc1C(=O)N1CCCCC1 | 3 | 7
COc1cc(OC)cc(C2=Cc3ccc(OC)cc3C(CC(C)=O)N2c2ccc(-c3cncnc3)cc2)c1 (configuration not stated) | -4 | 37
CCCN1CCC(N2CCC(Cc3ccccc3)CC2)CC1 | -5 | -2
O=C(c1cccc(F)c1)N1CCC(n2nc(-c3ccsc3)ccc2=O)CC1 | -1 | 95*
CC1=NOC(=O)/C1=C/c1ccc(-c2ccc(Cl)cc2)o1 | -6 | 64*
CC(=O)Nc1cccc(N2CC(C(=O)Nc3ccc(F)cc3C)CC2=O)c1 (configuration not stated) | 87* | 4
Cc1ccc(N2CCN(CC(=O)NC3CCSC3=O)C2=O)cc1 (configuration not stated) | -10 | -13
COc1ccc(C(=O)Nc2ccc3nn(-c4ccc(Cl)cc4)nc3c2)cc1[N+](=O)[O-] | 0 | 5
CS(=O)(=O)N1CC(C(=O)Nc2ccc3c(c2)OCCO3)C2(CCCCC2)C1 (configuration not stated) | 5 | 12
Cc1cc(C)cc(-n2ccnc2SCC(=O)Nc2cccc(C(F)(F)F)c2)c1 | 4 | 52*
